# Test results reported in the supplement of paper PMC9446081.
# ± gives the standard deviation of the averaged measurements.
# Target: MurC (UniProt C4ZRI6)
# Test: relative enzymatic activity vs untreated control (fraction); higher = less inhibition
# Details: 100 µM; incubation time: 2 h at 37 C
# Method: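 In vitro enzymatic inhibition assays (ProFoldin kits) for 12 purified essential E. coli enzymes or complexes, each treated with 218 active antibacterial compounds at 100 µM for 2 h at 37°C. Read-outs were fluorescence or absorbance (phosphate detection, dye binding), converted to activity via standard curves and expressed relative to untreated DMSO controls.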
# Chain of MurC (C4ZRI6 whole entry, looked up): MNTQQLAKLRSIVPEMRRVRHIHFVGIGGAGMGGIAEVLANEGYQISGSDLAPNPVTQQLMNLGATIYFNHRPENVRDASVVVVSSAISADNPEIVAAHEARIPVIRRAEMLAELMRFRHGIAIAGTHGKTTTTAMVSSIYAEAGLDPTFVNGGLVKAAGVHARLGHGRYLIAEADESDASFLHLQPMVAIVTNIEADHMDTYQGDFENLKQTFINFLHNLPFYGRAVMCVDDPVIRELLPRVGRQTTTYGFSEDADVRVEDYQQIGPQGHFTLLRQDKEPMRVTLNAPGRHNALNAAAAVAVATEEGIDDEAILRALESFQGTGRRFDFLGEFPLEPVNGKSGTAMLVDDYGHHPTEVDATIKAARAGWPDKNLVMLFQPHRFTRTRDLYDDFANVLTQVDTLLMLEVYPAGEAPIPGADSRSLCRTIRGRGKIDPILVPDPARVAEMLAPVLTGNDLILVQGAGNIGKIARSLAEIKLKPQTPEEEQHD
row,SMILES,relative enzymatic activity
1,Cl.O=C1CC2(CCCC2)CC(=O)N1CCCCN1CCN(c2ncccn2)CC1,1.073 ± 0.0016
2,CC(O)C1C(=O)N2C(C(=O)O)=C(SC3CNC(C(=O)N(C)C)C3)C(C)C12 (stereo not given),0.359 ± 0.25
3,CCn1cc(C(=O)O)c(=O)c2cc(F)c(N3CCN(C(=S)Nc4cc(C(F)(F)F)ccc4Cl)CC3)cc21,1.07 ± 0.069
4,CNC1C(OC2C(OC3C(O)C(O)C(NC(=N)N)C(O)C3NC(=N)N)OC(C)C2(O)CO)OC(CO)C(O)C1O.O=S(=O)(O)O (stereo not given),1.1 ± 0.059
5,CCCC[P+](CCCC)(CCCC)Cc1ccc(NC(=O)[C@H](Cc2ccc3ccccc3c2)N/C(=N/C2CCCCC2)NC2CCCCC2)cc1,0.557 ± 0.44
6,CN(C)c1ccc(O)c2c1C[C@H]1C[C@H]3[C@H](N(C)C)C(=O)[C@@H](C(N)=O)C(=O)[C@@]3(O)C(=O)[C@H]1C2=O,1.11 ± 0.018
7,C=CC1=C(C(=O)O)N2C(=O)C(NC(=O)C(=NO)c3csc(N)n3)C2SC1 (stereo not given),0.997 ± 0.02
8,O=C1NCCN1c1ncc([N+](=O)[O-])s1,1.008 ± 0.01
9,NCC[C@H](O)C(=O)N[C@@H]1C[C@H](N)[C@@H](O[C@H]2O[C@H](CN)[C@@H](O)[C@H](O)[C@H]2O)[C@H](O)[C@H]1O[C@H]1O[C@H](CO)[C@@H](O)[C@H](N)[C@H]1O,1.05 ± 0.11
10,CC[C@H](C)C[C@H](C)CCCCCCCCC(=O)N[C@H]1C[C@@H](O)[C@@H](NCCN)NC(=O)[C@@H]2[C@@H](O)CCN2C(=O)[C@H]([C@H](O)CCN)NC(=O)[C@H]([C@H](O)[C@@H](O)c2ccc(O)cc2)NC(=O)[C@@H]2C[C@@H](O)CN2C(=O)[C@H]([C@@H](C)O)NC1=O,0.94 ± 0.061
11,O=[N+]([O-])c1ccc(O)c2ncccc12,1.046 ± 0.004
12,Nc1ncn(C2OC(CO)C(O)C2O)c(=O)n1 (stereo not given),0.989 ± 0.025
13,COC1(NC(=O)C2SC(=C(C(N)=O)C(=O)O)S2)C(=O)N2C(C(=O)O)=C(CSc3nnnn3C)CSC21 (stereo not given),0.978 ± 0.098
14,O=c1[nH]c(=O)n(C2CC(O)C(CO)O2)cc1F (stereo not given),0.948 ± 0.082
15,Oc1c(Cl)cc(Cl)c(Cl)c1Cc1c(O)c(Cl)cc(Cl)c1Cl,3.59 ± 0.79
16,Cc1nnc(SCC2=C(C(=O)O)N3C(=O)[C@@H](NC(=O)Cn4cnnn4)[C@H]3SC2)s1,0.988 ± 0.078
17,CC(=O)On1cc(F)c(=O)[nH]c1=O,1.07 ± 0.079
18,O=c1[nH]cc(F)c(=O)[nH]1,0.97 ± 0.074
19,Cc1cc(O)c(C(=O)NC(C(=O)NC2C(=O)N3C(C(=O)O)=C(CSc4nnnn4C)CSC23)c2ccc(O)cc2)cn1 (stereo not given),0.971 ± 0.12
20,COC1C=COC2(C)Oc3c(C)c(O)c4c(O)c(c(C=NN5CCN(C)CC5)c(O)c4c3C2=O)NC(=O)C(C)=CC=CC(C)C(O)C(C)C(O)C(C)C(OC(C)=O)C1C (stereo not given),0.282 ± 0.059

row,SMILES,relative enzymatic activity
1,Cc1scc2c1N(C(=O)CN1CCN(C)CC1)c1ccccc1NC2=O.Cl,0.945 ± 0.037
2,CN(C)C1C(O)=C(C(N)=O)C(=O)C2(O)C(O)=C3C(=O)c4c(O)ccc(Cl)c4C(O)C3CC12.Cl (stereo not given),1.021 ± 0.0019
3,COc1cc(Cc2cnc(N)nc2N)cc(OC)c1OC,1.03 ± 0.086
4,NCC1OC(OC2C(N)CC(N)C(OC3OC(CO)C(O)C(N)C3O)C2O)C(N)C(O)C1O.O=S(=O)(O)O (stereo not given),1.04 ± 0.018
5,CC1C(NC(=O)C(=NOC(C)(C)C(=O)O)c2csc(N)n2)C(=O)N1S(=O)(=O)O (stereo not given),1.016 ± 0.0098
6,Cn1nnnc1SCC1=C(C(=O)[O-])N2C(=O)C(NC(=O)C(O)c3ccccc3)C2SC1.[Na+] (stereo not given),1.091 ± 0.0095
7,CN1CCN(c2c(F)cc3c(=O)c(C(=O)O)cn4c3c2OCN4C)CC1,0.954 ± 0.1
8,CO/N=C(\C(=O)N[C@@H]1C(=O)N2C(C(=O)O)=C(C)CS[C@H]12)c1csc(N)n1,0.884 ± 0.037
9,COc1ccc2c(c1OC)C(=O)OC2C1c2c(cc3c(c2OC)OCO3)CCN1C.Cl (stereo not given),1.45 ± 0.16
10,CCn1cc(C(=O)O)c(=O)c2cc(F)c(N3CCNCC3)nc21,0.948 ± 0.15
11,COC1(NC(=O)C(C(=O)[O-])c2ccc(O)cc2)C(=O)N2C(C(=O)[O-])=C(CSc3nnnn3C)COC21.[Na+].[Na+] (stereo not given),1.03 ± 0.046
12,COC1C=COC2(C)Oc3c(C)c(O)c4c(O)c(c5c(nc6cc(C)ccn65)c4c3C2=O)NC(=O)C(C)=CC=CC(C)C(O)C(C)C(O)C(C)C(OC(C)=O)C1C (stereo not given),0.715 ± 0.08
13,CC[C@H]1OC(=O)C[C@@H](O)[C@H](C)[C@@H](O[C@@H]2O[C@H](C)C[C@H](N(C)C)[C@H]2O)[C@@H](CC=O)C[C@@H](C)C(=O)/C=C/[C@]2(C)O[C@H]2[C@@H]1C,1.02 ± 0.099
14,C[C@H]1[C@H](NC(=O)/C(=N\OC(C)(C)C(=O)O)c2csc(N)n2)C(=O)N1S(=O)(=O)O,1.29 ± 0.45
15,O=C([O-])CCC(=O)OCC(NC(=O)C(Cl)Cl)C(O)c1ccc([N+](=O)[O-])cc1.[Na+] (stereo not given),1.01 ± 0.081
16,CON=C(C(=O)NC1C(=O)N2C(C(=O)[O-])=C(CSc3nc(=O)c([O-])nn3C)CSC12)c1csc(N)n1.O.O.O.[Na+].[Na+] (stereo not given),1.041 ± 0.0071
17,Nc1nc(/C(=N/O)C(=O)N[C@@H]2C(=O)N3C(C(=O)O)=C(/C=C4\CCN([C@@H]5CCNC5)C4=O)CS[C@H]23)ns1,0.717 ± 0.24
18,COC12C(COC(N)=O)C3=C(C(=O)C(C)=C(N)C3=O)N1CC1NC12 (stereo not given),0.719 ± 0.092
19,Cc1c(N)nc([C@H](CC(N)=O)NC[C@H](N)C(N)=O)nc1C(=O)N[C@H](C(=O)N[C@H](C)[C@@H](O)[C@H](C)C(=O)N[C@H](C(=O)NCCc1nc(-c2nc(C(=O)NCCCNCCCCN)cs2)cs1)[C@@H](C)O)[C@@H](O[C@@H]1O[C@@H](CO)[C@@H](O)[C@H](O)[C@@H]1O[C@@H]1O[C@H](CO)[C@@H](O)[C@H](OC(N)=O)[C@@H]1O)c1c[nH]cn1,1.006 ± 0.0098
20,CON=C(C(=O)NC1C(=O)N2C(C(=O)O)=C(C[N+]3(C)CCCC3)CSC12)c1csc(N)n1.[Cl-] (stereo not given),0.984 ± 0.032
